Hits are enriched below; roughly 2.9% of the tested compounds scored in any of these assays.
Mtb hypoxia inh: Mtb hypoxia fluorescent reporter inhibition. M. tuberculosis hypoxia-regulated fluorescent reporter, fluorescence. 300,000 compounds, 0.1% hits. fluorescence inhibition, % (no concentration beside the values); in the data active means fluorescence inhibition mostly above about 23%, no sharp cut-off; inactive means mostly below about 17%
FadD28 FP inh: M. tuberculosis FadD28 bisubstrate binding inhibition. FadD28 bisubstrate probe binding, fluorescence polarization. inhibition, % at 12.5 µM. 360,000 compounds, 0.22% hits. AID 588549; in the data active means inhibition above about 8.5%, passing the limit was not always enough
GDH-TPI counter-1: GDH-TPI coupled enzyme inhibition counter-screen; AID 588335; 360,000 compounds, 1.2% hits; GDH-TPI coupled enzyme counterscreen, NADH absorbance; inhibition, % at 4.8 µM; in the data active means inhibition above about 30%
FBA Mtb inh: Mtb fructose-bisphosphate aldolase inhibition; P9WQA3; purified M. tuberculosis FBA, fluorescence read-out; inhibition, % at 1 µM; 360,000 compounds, 2.3% hits; AID 588726
Target sequence (P9WQA3 whole entry, looked up): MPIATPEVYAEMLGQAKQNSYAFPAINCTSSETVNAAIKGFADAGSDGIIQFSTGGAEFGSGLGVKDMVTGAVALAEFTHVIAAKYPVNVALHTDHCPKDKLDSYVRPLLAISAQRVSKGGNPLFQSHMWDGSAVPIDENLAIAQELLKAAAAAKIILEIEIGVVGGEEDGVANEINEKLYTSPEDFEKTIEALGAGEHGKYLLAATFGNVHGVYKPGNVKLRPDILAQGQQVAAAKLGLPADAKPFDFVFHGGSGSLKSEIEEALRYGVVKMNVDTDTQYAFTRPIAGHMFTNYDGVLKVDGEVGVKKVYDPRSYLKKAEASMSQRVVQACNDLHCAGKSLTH
Mtb BioA inh: inhibitors of Mycobacterium tuberculosis BioA enzyme | purified M. tuberculosis BioA enzyme, plate reader | inhibition, % at 9.99 µM | 360,000 compounds, 0.096% hits; in the data active means inhibition above about 40%
Mtb FBA inh conf: confirmation of M. tuberculosis fructose-bisphosphate aldolase inhibitors; AID 651616; shares compounds with FBA Mtb inh; inhibition, % at 1 µM; purified M. tuberculosis FBA, fluorescence read-out; 5,600 compounds, 78% hits
GDH-TPI counter-2: counter-screen for M. tuberculosis FBA inhibitors: GDH-TPI coupled enzyme inhibition. shares compounds with FBA Mtb inh. GDH-TPI coupled enzyme counterscreen, fluorescence. inhibition, % at 1 µM. 5,600 compounds, 81% hits. AID 652141; in the data active means inhibition above about 10%
GDH-TPI dose: inhibits GDH-TPI coupling enzymes in dose response; shares compounds with FBA Mtb inh; GDH-TPI coupled enzyme assay, fluorescence, artifact counterscreen; IC50, µM; 170 compounds, 79% hits; AID 652145; call rule not given here
Hits are given with their value. Unless noted, no stated cut-off is given here; in the data, active means inhibition above about 27%; inactive means the rest.

COc1cc(OC)cc(C(=O)NCC(=O)OCc2cc(=O)oc3cc(OC)ccc23)c1 was read as Mtb hypoxia inh inactive, FadD28 FP inh inactive, GDH-TPI counter-1 inactive and FBA Mtb inh inactive.
For CCOC(=O)C(C)Sc1nc(-c2cccs2)ccc1C#N (stereo not given) the results were Mtb hypoxia inh inactive, FadD28 FP inh inactive, GDH-TPI counter-1 inactive, FBA Mtb inh 41, Mtb BioA inh inactive, Mtb FBA inh conf inactive and GDH-TPI counter-2 inactive.
Screening COc1ccc(-c2cc(=O)c3c(O)c(OC)c(OC)c(OC)c3o2)cc1 returned FadD28 FP inh inactive, GDH-TPI counter-1 inactive and FBA Mtb inh inactive.
`CC1CC(C)CN(C(=O)Cn2c(SCC(=O)N3CCc4ccccc4C3)nc3ccccc32)C1` (stereo not given) gave FadD28 FP inh inactive, GDH-TPI counter-1 inactive, FBA Mtb inh 48, Mtb BioA inh inactive, Mtb FBA inh conf 69 and GDH-TPI counter-2 49.
Screening Cc1noc(C)c1NC(=O)Nc1ccc2c(c1)C(=O)N([C@@H](C)CO)C[C@H](C)[C@H](CN(C)S(=O)(=O)c1cccs1)O2 returned Mtb BioA inh inactive.
Screening CNC(=O)c1ccc(-c2sc3nc(N4CCOCC4)c4c(c3c2N)CC(C)(C)OC4)o1 returned FadD28 FP inh inactive, GDH-TPI counter-1 inactive, FBA Mtb inh 41, Mtb BioA inh inactive, Mtb FBA inh conf 45 and GDH-TPI counter-2 30.
Screening Cc1cc(=O)oc2cc(O)c(N=Nc3ccccc3)cc12 returned Mtb hypoxia inh inactive, FadD28 FP inh inactive, GDH-TPI counter-1 inactive, FBA Mtb inh inactive and Mtb BioA inh inactive.
`Cc1ccc(CN2CC(C(=O)Nc3ccc4c(C)cc(=O)oc4c3)CC2=O)cc1` (stereo not given) gave Mtb hypoxia inh inactive, FadD28 FP inh inactive, GDH-TPI counter-1 inactive, FBA Mtb inh 89, Mtb FBA inh conf 96 and GDH-TPI counter-2 74.
For C[C@@H]1CN([C@H](C)CO)C(=O)c2cc(NS(=O)(=O)c3cccs3)ccc2O[C@@H]1CN(C)Cc1ccc(-c2ccccc2)cc1 the results were Mtb BioA inh inactive.
O=C(Nc1ccccc1F)C1CCCN(S(=O)(=O)c2ccc(-n3cnnn3)cc2)C1 (stereo not given) was read as Mtb hypoxia inh inactive, FadD28 FP inh inactive, GDH-TPI counter-1 inactive, FBA Mtb inh 85, Mtb BioA inh inactive, Mtb FBA inh conf 119 and GDH-TPI counter-2 87.
For COc1c(Br)cc(Br)cc1C=Nn1c(C)nnc1C the results were Mtb hypoxia inh inactive.
Screening C[C@@H]1CN([C@@H](C)CO)C(=O)c2cc(N(C)C)ccc2O[C@@H](C)CCCCO[C@@H]1CN(C)Cc1ccncc1 returned Mtb BioA inh inactive.
CC(=O)Nc1ccc(-c2cc(C(=O)O)c3ccc(C)cc3n2)cc1 was read as Mtb hypoxia inh inactive, FadD28 FP inh inactive, GDH-TPI counter-1 inactive, FBA Mtb inh 47, Mtb FBA inh conf inactive and GDH-TPI counter-2 inactive.
Cc1nn(C)cc1/C=C/C(=O)c1cccs1 was read as Mtb hypoxia inh inactive, FadD28 FP inh inactive, GDH-TPI counter-1 inactive, FBA Mtb inh inactive and Mtb BioA inh inactive.
Screening c1ccc(Oc2ccc(-c3ccnc4nc(N5CCOCC5)nn34)cc2)cc1 returned Mtb hypoxia inh inactive, FadD28 FP inh inactive, GDH-TPI counter-1 inactive, FBA Mtb inh 42, Mtb BioA inh inactive, Mtb FBA inh conf active and GDH-TPI counter-2 active.
`COc1ccc2oc(C(=O)Nc3nccs3)c(C)c2c1` gave Mtb hypoxia inh inactive, FadD28 FP inh inactive, GDH-TPI counter-1 inactive and FBA Mtb inh inactive.
COc1ccc(CNC(=O)c2ccc3c(c2)N(C)CCS3)cc1 was read as Mtb hypoxia inh inactive, FadD28 FP inh inactive, GDH-TPI counter-1 inactive, FBA Mtb inh 52, Mtb BioA inh inactive, Mtb FBA inh conf 86 and GDH-TPI counter-2 59.
`CC(/C=C/c1ccco1)=NNC(=O)c1ccccc1Cl` gave Mtb hypoxia inh inactive.
Screening Cc1ccc(S(=O)(=O)N[C@H]2CC[C@@H](CCNC(=O)C3CCC3)O[C@H]2CO)cc1 returned Mtb BioA inh inactive.
`CCOC(=O)c1cc(-c2ccc(OC(F)F)cc2)nc2nc(SC)[nH]c(=O)c12` gave Mtb hypoxia inh inactive, FadD28 FP inh inactive, GDH-TPI counter-1 inactive, FBA Mtb inh 72.1, Mtb FBA inh conf 101.2 and GDH-TPI counter-2 87.9.
For COc1ccc(NC(=O)Nc2ccc3c(c2)C(=O)N([C@@H](C)CO)C[C@@H](C)[C@@H](CN(C)Cc2ccncc2)OCCCC[C@H](C)O3)cc1 the results were Mtb BioA inh inactive.
CC1(C)Cc2c(c(-c3ccco3)nc3sc4c(NCCN5CCOCC5)ncnc4c23)CO1 was read as Mtb hypoxia inh inactive, FadD28 FP inh inactive, GDH-TPI counter-1 35, FBA Mtb inh 27, Mtb FBA inh conf inactive and GDH-TPI counter-2 inactive.
For COC(=O)/C(=C/C(=O)c1ccccc1)Nc1ccc(OC)cc1 the results were Mtb hypoxia inh inactive.
O=C(N/C(=C\c1cccc([N+](=O)[O-])c1)C(=O)N1CCOCC1)c1ccco1 was read as Mtb hypoxia inh inactive, GDH-TPI counter-1 inactive, FBA Mtb inh 65, Mtb BioA inh inactive, Mtb FBA inh conf 176 and GDH-TPI counter-2 142.
For COc1cccc(CNC(=S)Nc2ccc3c(c2)c(=O)n(C)n3Cc2ccc(F)cc2)c1 the results were FadD28 FP inh inactive, GDH-TPI counter-1 inactive, FBA Mtb inh 29, Mtb BioA inh inactive, Mtb FBA inh conf 130 and GDH-TPI counter-2 94.
CC1(C)Cc2ccccc2-c2nc3n(c(=O)c21)CCS3 was read as Mtb hypoxia inh inactive, FadD28 FP inh inactive, GDH-TPI counter-1 inactive and FBA Mtb inh inactive.
`COC(=O)C1=CN(Cc2ccc(OC)c(OC)c2)C=C(C(=O)OC)C1c1ccc(O)cc1` gave Mtb hypoxia inh inactive, FadD28 FP inh inactive, GDH-TPI counter-1 inactive, FBA Mtb inh 64, Mtb BioA inh inactive, Mtb FBA inh conf active and GDH-TPI counter-2 active.
`O=C1c2ccc3c4c(ccc(c24)C(=O)N1c1cccc(O)c1)CC3` gave Mtb hypoxia inh inactive, FadD28 FP inh inactive, GDH-TPI counter-1 inactive, FBA Mtb inh inactive and Mtb BioA inh inactive.
Screening C=CCNC(=O)c1c(N)n(-c2ccc3c(c2)OCO3)c2nc3ccccc3nc12 returned Mtb hypoxia inh inactive, FadD28 FP inh inactive, GDH-TPI counter-1 inactive, FBA Mtb inh inactive and Mtb BioA inh inactive.
Screening COc1ccc(CCNC(=O)COc2cc(C)cc3oc(=O)cc(C)c23)cc1 returned Mtb hypoxia inh inactive, FadD28 FP inh inactive, GDH-TPI counter-1 inactive, FBA Mtb inh inactive and Mtb BioA inh inactive.
For COc1cccc(CNC(=S)Nc2ccc3c(c2)c(=O)n(C)n3C)c1 the results were FadD28 FP inh inactive, GDH-TPI counter-1 inactive, FBA Mtb inh inactive and Mtb BioA inh inactive.
Screening CCN(c1cccc(C)c1)S(=O)(=O)c1ccc2c(c1)oc(=O)n2C returned Mtb hypoxia inh inactive, FadD28 FP inh inactive, GDH-TPI counter-1 inactive, FBA Mtb inh 78.7, Mtb BioA inh inactive, Mtb FBA inh conf 49.2 and GDH-TPI counter-2 46.1.
NC(=O)COc1ccc2oc(-c3ccccc3)cc(=O)c2c1 was read as Mtb hypoxia inh inactive, FadD28 FP inh inactive, GDH-TPI counter-1 inactive, FBA Mtb inh 77.1, Mtb BioA inh inactive, Mtb FBA inh conf inactive and GDH-TPI counter-2 inactive.
Screening CNC1(c2ccccc2Cl)CCCCC1=O (stereo not given) returned FadD28 FP inh inactive, GDH-TPI counter-1 inactive, FBA Mtb inh 27, Mtb BioA inh inactive, Mtb FBA inh conf 58 and GDH-TPI counter-2 36.

Source: PubChem BioAssay (several laboratories)
